PubChem BioAssay (EPA / NIEHS)
Values joined by “and” are separate entries in the source; they are usually repeats but may differ in a detail not shown here. Equal values may be shown once. Active and inactive are the calls of the source. Rule for the calls: active = hit-call score of the fitted dose curve at least 0.9, where 1 is the maximum; inactive = score below 0.9.

Test: APR_HepG2_CellLoss_1hr: Apredica 1-hour HepG2 Assay for Cell Loss (AID 2282668);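 note: curves fitted both ways against DMSO so gain or loss of cells counts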
Details: high-content imaging
Description: APR_HepG2_1hr is a cell-based, multiplexed-readout assay that uses HepG2, a human liver cell line, with measurements taken at 1 hour after chemical dosing in a 384-well plate.APR_HepG2_CellLoss_1hr is one of 10 assay component(s) measured or calculated from the APR_HepG2_1hr assay. It is designed to make measurements of cell number, a form of viability reporter, as detected with fluorescence intensity signals by HCS Fluorescent Imaging technology.Data from the assay component APR_HepG2_CellLoss_1hr was analyzed into 1 assay endpoint. This assay endpoint, APR_HepG2_CellLoss_1hr, was analyzed with bidirectional fitting relative to DMSO as the negative control and baseline of activity. Using a type of viability reporter, measures of all nuclear dna for gain or loss-of-signal activity can be used to understand the viability at the cellular-level. Furthermore, this assay endpoint can be referred to as a secondary readout, because this assay has produced multiple assay endpoints where this one serves a viability function. To generalize the intended target to other relatable targets, this assay endpoint is annotated to the cell cycle intended target family, where the subfamily is proliferation.
Cells were treated with dimethyl sulfoxide (DMSO) as a solvent control at a final concentration of 0.5% v/v or with compounds in DMSO with a resulting final DMSO concentration of 0.5% v/v. Compound treatment was done at concentrations of 0.39, 0.78, 1.56, 3.12, 6.24, 12.5, 25, 50, 100, and 200 uM in duplicate on each plate. Cells were treated with compounds for 1, 24, or 72 hr. Carbonyl […] m-chloro-phenylhydrazone (CCCP) and taxol were used as positive controls for mitochondrial function and cytoskeletal stability, respectively; DMSO served as the negative control for this experiment. Cells were fixed by the direct addition of 50 uL formaldehyde in Hank's Balanced Salt Solution (HBSS) to a final concentration of 3.7%. After incubation in the fixation medium for 30 min at room temperature (293-298 K), cells were rinsed twice with HBSS and treated with cell permeabilization buffer (16 uL of 0.5% Triton X-100) for 10 min at room temperature (293-298 K) before labeling. For mitochondrial membrane potential and mitochondrial measurements, pre-fixed cells were incubated with 50 uL of MitoTracker Red CMXRos (Invitrogen) at a concentration of 250 nM for 30 min before fixation. In the remaining cases, post-fixed cells were labeled by incubation with a multiplexed mixture of primary antibodies in HBSS for 60 min at room temperature (293-298 K) to detect immunoreactivity of c-Jun (1:500), phospho-histone H3 (1:100), phospho-histone H2A.x (1:200), p53 (1:400), alpha-tubulin (1:200) and Hoechst 33342 (2 ug/mL). Cells were labeled for multiplexed imaging on two separate plates: a) Hoechst 33342, MitoTracker Red, phospho-histone H3, and alpha-tubulin, and b) Hoechst 33342, phospho-histone H2A.x, and c-Jun. A final rinse with HBSS (50 uL) was performed before analysis. The primary and secondary antibodies for the proteins were phospho-histone H3 (rabbit anti-phospho-histone H3 and FITC-donkey anti-rabbit IgG), phospho-histone H2A.x (mouse anti-phospho-histone H2A.x and FITC-donkey anti-mouse IgG), c-Jun (rabbit anti-phospho-c-Jun and Cy3-donkey anti-rabbit IgG), p53 (sheep anti-p53 and Cy5-donkey anti-sheep IgG), alpha-tubulin (mouse anti-alpha-tubulin and Cy5-donkey anti-mouse IgG). These antibodies are available as the CellCiphr HepG2 assay kit (Millipore).Digital images of each well were captured using a Cellomics ArrayScan VTI (Thermo Scientific Cellomics) (0.8 NA objective, 0.63x optical coupler, and XF-93 filter set) at 20x magnification. The images were acquired using the autofocus feature of the ArrayScan instrument, which entails the following steps. First, the camera focuses on channel 1 (Hoechst 33342), where nuclei are identified. Second, a Z offset of 1 um is used for capturing mitochondria (MitoTracker Red). […]

| Compound | outcome | AC50 |
| --- | --- | --- |
| COP(=S)(OC)Oc1nc(Cl)c(Cl)cc1Cl | inactive | – |
| CCOC(=O)CC(SP(=S)(OC)OC)C(=O)OCC (stereo not given) | inactive | – |
| N#Cc1cc(Br)c(O)c(Br)c1 | inactive | – |
| O=C(Nc1ccccc1)Nc1ccnc(Cl)c1 | inactive | – |
| COc1ccc(C(c2ccc(OC)cc2)C(Cl)(Cl)Cl)cc1 | inactive | – |
| CCNc1nc(Cl)nc(NCC)n1 | inactive | – |
| C=CC1(C)OC(=O)N(c2cc(Cl)cc(Cl)c2)C1=O (stereo not given) | inactive | – |
| COc1nc(NC(C)C)nc(NC(C)C)n1 | inactive | – |
| CCOC(=O)C(Cl)Cc1cc(-n2nc(C)n(C(F)F)c2=O)c(F)cc1Cl (stereo not given) | inactive | – |
| CON(C)C(=O)Nc1ccc(Cl)c(Cl)c1 | inactive | – |
| Cc1c(F)c(F)c(COC(=O)C2C(/C=C(\Cl)C(F)(F)F)C2(C)C)c(F)c1F (stereo not given) | inactive | – |
| N#CC(CCc1ccc(Cl)cc1)(Cn1cncn1)c1ccccc1 (stereo not given) | inactive | – |
| COc1nc(C)nc(NC(=O)NS(=O)(=O)c2ccccc2Cl)n1 | inactive | – |
| Fc1ccc(Oc2ccnc3cc(Cl)cc(Cl)c23)cc1 | inactive | – |
| CCOP(=S)(OCC)SCn1c(=O)oc2cc(Cl)ccc21 | inactive | – |
| CCOc1cc(Oc2ccc(C(F)(F)F)cc2Cl)ccc1[N+](=O)[O-] | inactive | – |
| CCCCNC(=O)OCC#CI | – | 100 µM (active) and 129 µM (active) |
| O=C(O)COc1nc(Cl)c(Cl)cc1Cl | inactive | – |
| COc1cnc(OC)n2nc(NS(=O)(=O)c3c(OCC(F)F)cccc3C(F)(F)F)nc12 | inactive | – |
| CC1COC(Cn2cncn2)(c2ccc(Oc3ccc(Cl)cc3)cc2Cl)O1 (stereo not given) | inactive | – |

| Compound | outcome | AC50 |
| --- | --- | --- |
| CNC(=S)S | inactive | – |
| CCCN(CCC)c1c([N+](=O)[O-])cc(S(N)(=O)=O)cc1[N+](=O)[O-] | – | 66.6 µM (active) |
| CC(C)Oc1cc(-n2nc(C(C)(C)C)oc2=O)c(Cl)cc1Cl | inactive | – |
| COP(N)(=O)SC (stereo not given) | inactive | – |
| CCON=C(CC)C1=C(O)CC(c2c(C)cc(C)cc2C)CC1=O (stereo not given) | inactive | – |
| CC(Oc1ccc(Cl)cc1Cl)C(=O)O (stereo not given) | inactive | – |
| CCCCOC(=O)c1ccccc1C(=O)OCCCC | inactive | – |
| COc1nc(C)nc(NC(=O)NS(=O)(=O)c2ccccc2CCC(F)(F)F)n1 | inactive | – |
| COC(=O)C=C(C)OP(=O)(OC)OC | inactive | – |
| COC(=O)C(C)Oc1ccc(Oc2ccc(Cl)cc2Cl)cc1 (stereo not given) | inactive | – |
| COC(=O)c1ccccc1C(=O)OC | inactive | – |
| CS/C(C)=N/OC(=O)N(C)SN(C)C(=O)O/N=C(\C)SC | – | 45.7 µM (active) |
| CNC(=O)ON=CC(C)(C)SC | inactive | – |
| CC(C)C1(C)N=C(c2nc3ccccc3cc2C(=O)O)NC1=O (stereo not given) | inactive | – |
| C#CCOS(=O)OC1CCCCC1Oc1ccc(C(C)(C)C)cc1 (stereo not given) | inactive | – |
| CC(C)(C)c1ccc(CSc2cnn(C(C)(C)C)c(=O)c2Cl)cc1 | inactive | – |
| CN(C)C(=S)SSC(=S)N(C)C | inactive | – |
| Cc1ccc(-c2c(Cl)nc(C#N)n2S(=O)(=O)N(C)C)cc1 | inactive | – |
| CO/C=C(/C(=O)OC)c1ccccc1Oc1cc(Oc2ccccc2C#N)ncn1 | inactive | – |
| Oc1ccccc1-c1ccccc1 | inactive | – |
